Results filed as inconclusive are left out. The source made the active and inactive calls. Calls come from the whole dose curve; as a rule, active = well fitted activation curve with a large enough effect in the signal ratio, with a control signal flat (not every such curve was filed as active); inconclusive = small, poorly fitted or top-dose-only effect, or a change in a side signal; inactive = flat fitted curve, though single readings scatter; the % refers to the signal ratio.

A short description of this assay: Confirmation Concentration-Response Assay for Cell signaling CRE-BLA (Fsk stim). As to conditions: CHO CRE-bla reporter (cAMP response element driving beta-lactamase), NKH477 EC10 stim, FRET ratio; series mostly up to 38.3 µM. From the text: NIH Molecular Libraries Screening Centers Network [MLSCN] NIH Chemical Genomics Center [NCGC] MLSCN Grant: 1X01MH079867-01 Assay Provider: Marshall W. Nirenberg, U.S. National Heart, Lung and Blood Institute CRE beta-lactamase Assay Overview Memories persist for different lengths of time, from seconds or minutes to a lifetime. There are two kinds of memory: short-term memory (STM) and long-term memory (LTM). STM lasts for minutes to hours, which maybe mediated by modifications of molecules involved in synaptic functions. LTM lasts for days or longer, and may be due to the formation of new synapses or restructuring of existing synapses. LTM, but not STM, requires gene transcription and synthesis of proteins. CREB (cyclic-AMP Responsive Element Binding Protein) is one of the candidates plays an important role for enhancement of some types of LTM. CREB, a family of transcription factors, regulates the transcription of genes containing cAMP Responsive Elements (CRE). CRE is a nucleotide sequence often found in the promoter regions of genes that are binding sites for CREB. Using a beta-lactamase reporter-gene under control of cAMP responsive element, a cell-based assay [CellSensor(TM) CRE-bla CHO developed by Invitrogen Corp.] was used to measure forskolin-induced signaling. The selected compounds were measured for their ability to modulate positively the action of EC10 NKH 477, a water soluble forskolin, on reporter gene activity. Compounds were screened in a titration series in 1536-well format. Positive modulators were identified based on the AC50 values derived from the screening data.
NCGC Assay Protocol Summary 2000 cells/5uL in Opti-MEM medium containing 0.5% dialyzed FBS, 0.1 mM NEAA, 1 mM sodium pyruvate and 10 mM HEPES was dispensed into 1536-well plates and cells were cultured at 37 degrees Celsius overnight. Next day 23 nL of compounds or DMSO were delivered to each well using a pin tool, and 1uL of EC10 level of NKH 477, or EC100 level of IBMX, a PDE inhibitor, in the present of NKH 477, or assay medium was added. And then the plates were incubated at 37 degrees Celsius for 3 hours. 1 uL of CCF4-dye mixture was added to each well. After incubated at room temperature for 2 hours the plates were measured on an EnVision plate reader at Excitation 405nm, Emission1=460nm and Emission 2=530nm. The %Activity was determined from the ratio of 460nm/530nm. Keywords: NIH Roadmap, MLSCN, MLSMR, qHTS, NCGC, CRE, beta-lactamase reporter-gene assay.
With `Cc1ccc(-n2ncc3c(=O)[nH]c(SCC(=O)N4CCOCC4)nc32)cc1`, the Potency result was “inactive”.
Under `COC(=O)Nc1nc2ccc(C(=O)c3cccs3)cc2[nH]1` stands 0.794 µM (active).
With `Cc1cc(N2CCN(S(=O)(=O)c3ccc4c(c3)OCCO4)CC2)n2ncnc2n1`, the Potency was 3.16 µM (active).
With `Cn1c(C(=O)NCCCN2CCCC2=O)cc2c(=O)n(C)c3ccccc3c21`, the Potency was 25.1 µM (active).
Under `Nc1nc(CSCc2ccccc2)nc(N2CCOCC2)n1` stands “inactive”.

The values above are taken from PubChem BioAssay AID916 (National Center for Advancing Translational Sciences (NCATS), 2007).
